About 83,000 compounds went through this panel and 20% of them were active in at least one assay; those are over-represented in the sample as a whole.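 How to read the values: 0–100, growth inhibition (40 = 60% inhibited); 0, no net growth; -100 to 0, cell death (-40 = 40% of starting cells died; -100 = all dead).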 The source made the active and inactive calls. The calls were made as follows: active = growth percent below 10; inactive = the rest.
What was measured:
Experiment in all cases: NCI-60 one-dose screen, 48 h (100 = growth as untreated, 0 = no growth, -100 = all killed)
Conditions in all cases: 10 µM unless noted
[1] = test system: HT29 colon
[2] = test system: SNB-75 CNS
[3] = test system: SNB-19 CNS
[4] = test system: U251 CNS
[5] = test system: PC-3 prostate
[6] = test system: SK-MEL-5 melanoma
[7] = test system: UACC-62 melanoma
[8] = test system: LOX IMVI melanoma
[9] = test system: SK-MEL-28 melanoma
[10] = test system: SK-MEL-2 melanoma

Measured: growth

O=C1Nc2ccccc2C12Nc1cc(Cl)ccc1S2 (stereo not given)
inactive: [1] 95.4% | [2] 59.8% | [3] 94% | [4] 98.5% | [5] 44.5% | [6] 81.7% | [7] 80.9% | [8] 86.3% | [9] 138% | [10] 130%

N#Cc1cnc2cc(OC[C@H](O)CO)c(NC(=O)CC3CSSC3)cc2c1Nc1ccc(OCc2cccc(F)c2)c(Cl)c1
active: [1] -77.8% | [2] -92.3% | [3] -64.6% | [4] -69.2% | [5] -100% | [6] -95.9% | [8] -86.3% | [10] -70.6%

c1cnc2n[nH]c(Nc3ncnc4c3sc3ncccc34)c2c1
inactive: [1] 95.4% | [2] 84% | [3] 101% | [4] 97.1% | [5] 104% | [6] 102% | [8] 85.6% | [9] 99% | [10] 103%

Cc1nn(-c2ccccc2)c2ncc3c(c12)C(=O)N(Cc1ccccc1)C3=O
active: [2] -27.1% | [4] 8.03%
inactive: [1] 53.5% | [3] 47.9% | [5] 75.2% | [7] 75% | [8] 37.2% | [9] 91.9% | [10] 113%

CSc1ccc2c(c1)N(CCC1CCCCN1C)c1ccccc1S2 (stereo not given)
inactive: [1] 21.6% | [2] 34.5% | [3] 75.3% | [4] 34.3% | [5] 34.1% | [6] 23.7% | [8] 23.5% | [9] 81.7% | [10] 88.6%

COC(=O)[C@]12CC[C@@H](C)[C@H](C)[C@@H]1C1=CC[C@@H]3[C@@]4(C)C=C(O)C(=O)[C@@]5(C)COC(=C54)C[C@@]3(C)[C@]1(C)CC2
active: [1] -70.6% | [3] -26.5% | [4] -74.9% | [5] -71.2% | [6] -98.1% | [8] -98.8% | [9] -56.9% | [10] -62.8%
inactive: [2] 12.7%

Cc1cc(C)c(OC(=O)CSc2nc3ccccc3c(=O)n2CCc2ccccc2)cc1C
inactive: [1] 99.5% | [2] 88.1% | [3] 103% | [4] 74.1% | [5] 66% | [6] 108% | [9] 111% | [10] 112%

CC1(C)OC(=O)C(=Cc2ccccc2Br)C(=O)O1
inactive: [1] 103% | [2] 81.8% | [3] 94.3% | [4] 96.8% | [5] 92.5% | [6] 97.6% | [8] 94.1% | [9] 115% | [10] 97.6%

CCOC(=O)C(C(C)=O)c1nc2sc3cc(Cl)ccc3n2c(=N)c1C#N (stereo not given)
inactive: [1] 52.8% | [2] 34.5% | [3] 89.6% | [4] 86.2% | [5] 72.5% | [7] 67.8% | [8] 97.2% | [9] 69.8% | [10] 74.1%

— PubChem BioAssay (NCI)
